The values below come from PubChem BioAssay (NCI).

Assay in all cases: NCI-60 one-dose screen, 48 h (100 = growth as untreated, 0 = no growth, -100 = all killed)
Holding throughout (conditions): 10 µM unless noted

Assay [1] deals with NCI-H23 lung.
Assay [2] has as its system NCI-H226 lung.
For assay [3], the system named is NCI-H322M lung.
For assay [4], the system named is HOP-62 NSCLC.
The test system of assay [5] is NCI-H460 lung.
In assay [6] the test system is HOP-92 NSCLC.
In assay [7] the test system is NCI-H522 lung.
The subject of assay [8] is A549/ATCC NSCLC.
Assay [9] concerns 786-0 renal.
The test system of assay [10] is COLO 205 colon.

Compounds without any hit were thinned out: in the full panel of roughly 83,000, 20% have a hit.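 Single-dose data. Exposure time 48 hours. Values below 10 considered active.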 Unmarked numbers belong to inactive results. Calls of active or inactive are those of the source.

Regarding `CN1CCN(C(=S)SCCCCOc2cc(=O)oc3ccccc23)CC1`, the growth is 80.9% in [1]; 67.1% in assay [2]; 102% in assay [3]; 79.6% in assay [4]; 93.5% in assay [5]; 67.5% in [6]. For the same compound, the growth in assay [7] was 63.6%; in assay [8], 84.5%; in assay [9] it was 96.9%; in [10] it was 86.4%.

As for `CN1CCN(c2ccc(NC(=O)c3cncnc3Nc3ccc(OCc4cccc(F)c4)c(Cl)c3)cc2)CC1`, the growth in assay [1] was 78%; in assay [2], 94.9%; in assay [3] it was 81.1%; in assay [4], 33.1%; in assay [5], 5.33% (active); in [6], 57.1%. Moreover, the growth in assay [7] was 103%; in [8] it was 57%; in assay [9], 56%; in assay [10], 6.12% (active).

Take `O=C(NCc1cccc(CNC(=O)Nc2nc3ccccc3[nH]2)c1)Nc1nc2ccccc2[nH]1`: the growth was -65.1% (active) in assay [1]; -22.2% (active) in assay [2]; -7.92% (active) in assay [3]; -46.2% (active) in [4]; -52.9% (active) in assay [5]; -27.7% (active) in assay [6]. Further, the growth in assay [7] was 1.54% (active); in [8], -42.5% (active); in assay [9], -42.8% (active); in assay [10] it was -2.34% (active).

As to `COc1cccc(/C=C/C(=O)c2cc3c(N)c(C(=O)Nc4cccc5ccccc45)sc3nc2C)c1`, the growth was 28.4% in assay [1]; 36.4% in assay [2]; 41.1% in assay [3]; 25% in assay [4]; -0.349% (active) in assay [5]; 68.8% in [6]. Also, the growth is 12% in assay [7], 20.3% in assay [8], 3.42% (active) in [9] and 33.9% in assay [10].

As to `O=C1Nc2c(C(=O)O)cccc2/C1=N/c1n[nH]c(=S)s1`, the growth in assay [1] is 87.8%; in assay [2], 86.2%; in [3], 95.6%; in [4], 79.7%; in assay [5], 93.4%; in assay [6], 96.1%. The growth in assay [7] is 81.1%; in [8], 85.5%; in [9] it was 91.3%; in assay [10] it was 118%.

Take `CC1=CC(c2ccco2)=C2C(N)=NNC2N1` (stereo not given): the growth in assay [1] is 97.6%; in [2], 95.7%; in [3], 92.6%; in assay [4] it was 88.8%; in assay [5], 100%; in assay [6], 77.8%. The growth is 95.2% in assay [7], 101% in [8], 97.6% in [9] and 116% in assay [10].

`CCCn1cnc2c(c1=N)C(c1ccc(F)cc1)c1sc3c(F)cccc3c1O2` (stereo not given): the growth in [1] is 70.1%; in [2], 74.7%; in assay [3], 78.1%; in [4], 52.4%; in assay [5] it was 18.7%; in assay [6], 67.5%. Also, the growth is 4.15% (active) in assay [7], 48.1% in [8], 40.9% in [9] and 86.4% in assay [10].

For `O=[N+]([O-])c1cc(NS(=O)(=O)c2ccccc2)ccc1NS(=O)(=O)c1ccccc1`, the growth in [1] is 112%; in assay [2], 104%; in assay [3] it was 135%; in assay [4], 110%; in assay [5] it was 93.3%; in assay [6], 97.8%. Moreover, the growth is 80.9% in [7], 97.9% in assay [8], 102% in assay [9] and 109% in assay [10].

For the compound `Cc1c(CC(=S)N2CCOCC2)nnn1-c1cccc(C(F)(F)F)c1`, the growth was 107% in assay [1]; 107% in [2]; 109% in assay [3]; 101% in assay [4]; 103% in assay [5]; 111% in assay [6]. Further, the growth in assay [7] was 89.6%; in [8] it was 107%; in assay [9] it was 110%; in assay [10] it was 119%.

As for `C=C(C)[C@@H]1CC[C@]2(C)[C@H](CC=C3[C@@H]4CC(C)(C)CC[C@]4(CO)CC[C@]32C)[C@@]1(C)CCCN`, the growth was 68.7% in assay [1]; 95.9% in assay [2]; 54.6% in assay [3]; 63.9% in [4]; -93.2% (active) in [5]; 42.5% in assay [6]. Besides, the growth in [7] was -40.1% (active); in [8], -71% (active); in assay [9] it was 32.6%; in assay [10] it was -56.8% (active).

Take `CCCC(CC)(C(=O)Nc1ccc2nc(C)cc(N)c2c1)C(=O)Nc1ccc2nc(C)cc(N)c2c1`: the growth was 94.1% in [1]; 97.8% in [2]; 108% in assay [3]; 107% in [4]; 106% in [5]; 117% in assay [6]. In addition, the growth in [7] is 92%; in [8], 98.3%; in assay [9], 103%; in assay [10], 114%.

As for `CCN1C(=O)N(CC)C2C1NN=c1s/c(=C\c3ccc[nH]3)c(=O)n12` (stereo not given), the growth in [1] is 42.9%; in [2], 68%; in assay [3], 36.5%; in assay [4], 25.9%; in assay [5], 4.38% (active); in [6], 54.2%. The growth is -15.6% (active) in [7], 7.44% (active) in assay [8], 31% in [9] and 4.65% (active) in assay [10].

Consider `O=C(NNC(=O)c1ccc(NC(=O)c2ccccn2)cc1)Nc1ccc2ccccc2c1`, for which the growth in [1] is 96.5%; in assay [2], 103%; in assay [3], 103%; in [4], 115%; in assay [5] it was 110%; in [6], 108%. The growth in assay [7] was 105%; in assay [8], 108%; in assay [9], 111%; in assay [10], 130%.

Regarding `CCCCCCCCCCCCCCCCCCOc1ccccc1CC(=O)NCC[N+]1(C)CCCCC1`, the growth is 62.5% in [1]; 74.2% in [2]; 62.7% in assay [3]; 59% in [4]; 41.9% in [5]; 19.9% in assay [6]. Further, the growth in assay [7] is 32.7%; in assay [8] it was 51.2%; in [9], 74.2%; in assay [10], 23.6%.

Consider `NC1=Nc2cc(OCCCCN3Cc4ccccc4C3)c(OCC3CC3)cc2C12CCCC2`, for which the growth in [1] is 66.9%; in assay [2], 37.7%; in [3], 75.7%; in [4] it was 73.2%; in [5], 23.2%; in [6], 29.4%. Further, the growth in assay [7] is 67.3%; in [8], 67.5%; in [9], 56.2%; in [10] it was -74.5% (active).

Turning to `CC1=C(C(=O)Nc2ccccc2)C(c2ccc3c(c2)OCO3)NC(=S)N1` (stereo not given), the growth in assay [1] is 97.9%; in assay [2], 96.7%; in assay [3] it was 107%; in assay [4], 121%; in assay [5] it was 113%; in assay [6], 112%. Further, the growth is 87.9% in assay [7], 108% in assay [8], 101% in [9] and 117% in assay [10].

As to `C[n+]1ccc(CCc2c[nH]c3ccccc23)cc1`, the growth in assay [1] was 102%; in assay [2] it was 109%; in assay [3] it was 93.4%; in assay [4] it was 69.3%; in assay [5], 107%; in assay [6] it was 93.9%. The growth in assay [7] is 81.4%; in assay [8], 66.2%; in assay [9], 100%; in assay [10], 96.8%.

As for `O=C(Nc1ccccc1[N+](=O)[O-])c1ccc(Cl)c(Cl)c1`, the growth was 86.6% in [1]; 79.9% in [2]; 101% in [3]; 102% in [4]; 93.4% in assay [5]; 69.7% in [6]. In addition, the growth in assay [7] is 69.9%; in assay [8], 104%; in [9], 105%; in [10], 110%.

Consider `CNC1=CC(=O)c2c(C(=O)OC)c(C)[n+]([O-])c(C)c2C1=O`, for which the growth in [1] was 40%; in assay [2], 82.1%; in assay [3] it was 71.9%; in assay [4], 97.9%; in assay [5], 28.2%; in assay [6], 106%. Moreover, the growth in [7] was 23.3%; in assay [8], 55.3%; in [9], 97.9%; in assay [10] it was 8.07% (active).

As to `C=C1CC[C@@H]2[C@](C)(COC(C)=O)[C@H](OC(C)=O)CC[C@@]2(C)[C@@H]1CC(Nc1ccc(S(=O)(=O)NC(C)=O)cc1)C1=CCOC1=O` (stereo not given in full), the growth in assay [1] is 7.36% (active); in [2], -52.3% (active); in [3] it was 35.3%; in assay [4] it was 82%; in [5], 5.29% (active); in [6], 21%. The growth was -63.2% (active) in assay [7], 27.9% in assay [8], -66% (active) in assay [9] and -32.7% (active) in assay [10].

`Fc1cc(Nc2ccc3c(OCCCN4CCOCC4)cccc3n2)ccc1Cl`: the growth in assay [1] is 61.1%; in assay [2], 68.8%; in [3] it was 45.3%; in assay [4], 39.2%; in [5], 21.1%; in assay [6], 27.3%. Also, the growth was -15.5% (active) in [7], 25.7% in [8], 1.04% (active) in assay [9] and -50.2% (active) in assay [10].

In the case of `COc1ccc2nc(Cl)c(/C=C3\CC(c4ccccc4)=NN(c4ccccc4)C3=O)cc2c1`, the growth in assay [1] is 78.8%; in [2], 55.6%; in assay [3], 74.6%; in assay [4], 48.4%; in assay [5], 67.8%; in assay [6] it was -20.3% (active). Also, the growth is 65.6% in assay [7], 65.2% in assay [8], -4.27% (active) in [9] and 99.3% in [10].

With `C=CCOC(=O)C1=C(C)N(CC)C(=O)NC1c1c(Cl)n(C)c2ccccc12` (stereo not given), the growth in assay [1] is 96%; in assay [2] it was 106%; in assay [3] it was 78.8%; in [4], 103%; in assay [5], 99%; in assay [6] it was 68.1%. Besides, the growth in assay [7] is 85.3%; in assay [8], 87.6%; in assay [9], 95.7%; in assay [10] it was 108%.

For `O=S(=O)(NCCCNc1nccc(-c2c(-c3cccc(F)c3)nc3occn23)n1)c1ccc(F)cc1`, the growth in [1] was 84.4%; in [2], 39.6%; in [3], 73.2%; in assay [4] it was 63.7%; in [5], 52.7%; in [6], 61.4%. Moreover, the growth in assay [7] was 38.7%; in assay [8] it was 31.1%; in [9], 66%; in assay [10], 17.7%.

In the case of `C/C(=N\O)[C@@H]1CC[C@]2(CO)CC[C@]3(C)[C@H](CC[C@@H]4[C@@]5(C)CCCNC(C)(C)[C@@H]5CC[C@]43C)[C@@H]12`, the growth was 89.6% in assay [1]; 92.6% in assay [2]; 94.2% in [3]; 90% in [4]; 72.6% in [5]; 65.6% in assay [6]. Further, the growth in assay [7] is 90%; in assay [8], 76.6%; in assay [9] it was 92.3%; in [10] it was 81%.

Regarding `O=C(O)c1ccc(-c2ccc(/C=N/Nc3nc(Nc4ccccc4)nc(N4CCCCC4)n3)o2)cc1`, the growth in assay [1] was 62.2%; in assay [2] it was 92.4%; in assay [3], 55.1%; in assay [4], 85%; in assay [5], 52.8%; in assay [6], 35.1%. Also, the growth was 43% in [7], 63.5% in assay [8], 61.5% in assay [9] and 83.2% in assay [10].
